Most compounds without a hit are left out; they make up all but 10% or so of the library.
HEK cytotox = Cytotoxic Profiling in HEK 293 Cell Line of Diverse Libraries Using Quantitative High-Throughput Screening; HEK 293 viability, ATP luminescence (CellTiter-Glo), 48-72 h; Potency, µM (series often up to 115 µM), inactives show top-dose activity change, negative = cytotoxicity, most hits filed as inhibitors; hit rate 6.6% among 94,000; AID 1345083, 2018; further: nearly all actives have a fitted effect of over 60% in size
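HEK 293 cells at 250 cells/well were exposed to compounds by pintool transfer for 48 or 72 hr at 37 degree Celsius, 5% CO2. Viability was read as ATP-coupled luminescence with CellTiter-Glo after 10 min at room temperature.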
GPT2 inh = Primary qHTS assay for inhibitors of Glutamate pyruvate transaminase 2 (GPT2); Alanine aminotransferase 2 (Homo sapiens), Q8TD30; Recombinant GPT2, coupled pyruvate oxidase/HRP Amplex Red fluorescence; Potency, µM (highest dose often 57.7 µM), for the others: at the top dose activity change, negative = inhibition, usual class: inhibitors; hit rate 0.25% among 100,000; AID 1671188, 2021; further: nearly all actives have a fitted effect of over 60% in size
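GPT2 10ng/uL, a-KG 250uM, L-Ala 2mM, HEPES pH7.5 + 0.0001% Tween; 30 min RT. Then Amplex mix (PO/HRP/ThPP), 30 min RT dark, fluorescence. AOA 50uM used as positive control.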
hNpr1 antagonist = Natriuretic polypeptide receptor (hNpr1) antagonism - Primary qHTS; HEK293 hNpr1 GloSensor cGMP, ANP-stimulated luminescence; hit rate 1.6% among 76,000; Potency, µM (series often up to 46.3 µM), without a hit: at the highest dose activity change, negative = inhibition, actives largely listed as inhibitors; Atrial natriuretic peptide receptor 1 (Homo sapiens), P16066; calls by dose curve; further: nearly all actives have a fitted effect of over 60% in size
Target sequence (P16066 whole entry, looked up): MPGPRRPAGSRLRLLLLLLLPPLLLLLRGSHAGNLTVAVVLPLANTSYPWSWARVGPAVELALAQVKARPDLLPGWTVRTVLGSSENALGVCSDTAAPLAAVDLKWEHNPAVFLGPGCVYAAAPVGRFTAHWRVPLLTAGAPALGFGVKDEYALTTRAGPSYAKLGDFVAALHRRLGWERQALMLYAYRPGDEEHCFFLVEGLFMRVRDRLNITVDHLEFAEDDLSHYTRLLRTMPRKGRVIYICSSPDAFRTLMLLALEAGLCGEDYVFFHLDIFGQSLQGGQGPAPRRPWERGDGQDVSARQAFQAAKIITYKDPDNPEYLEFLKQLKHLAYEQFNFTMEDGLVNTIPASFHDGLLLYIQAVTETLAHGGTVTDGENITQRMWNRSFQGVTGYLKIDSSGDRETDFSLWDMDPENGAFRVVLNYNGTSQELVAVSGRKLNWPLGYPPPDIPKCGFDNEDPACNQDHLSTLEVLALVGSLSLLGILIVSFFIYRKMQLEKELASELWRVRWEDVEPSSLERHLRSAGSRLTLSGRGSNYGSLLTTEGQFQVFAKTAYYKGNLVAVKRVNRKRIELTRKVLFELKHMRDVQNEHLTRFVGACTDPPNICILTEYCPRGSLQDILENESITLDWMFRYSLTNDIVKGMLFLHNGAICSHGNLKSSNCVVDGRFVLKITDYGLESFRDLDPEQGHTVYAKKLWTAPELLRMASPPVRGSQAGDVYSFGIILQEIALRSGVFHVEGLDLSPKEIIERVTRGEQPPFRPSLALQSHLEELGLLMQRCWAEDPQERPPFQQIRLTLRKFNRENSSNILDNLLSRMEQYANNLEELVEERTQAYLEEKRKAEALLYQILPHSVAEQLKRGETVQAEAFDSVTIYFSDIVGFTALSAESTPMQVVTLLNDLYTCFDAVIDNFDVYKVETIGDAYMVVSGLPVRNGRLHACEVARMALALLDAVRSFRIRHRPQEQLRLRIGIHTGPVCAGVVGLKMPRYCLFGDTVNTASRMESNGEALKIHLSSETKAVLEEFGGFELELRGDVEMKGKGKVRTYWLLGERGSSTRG
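Compound pre-incubated 30 min at room temperature on GloSensor-loaded HEK293 cells stably carrying hNpr1 and the pGS-40F cGMP biosensor. Stimulation uses hNppA at 0.1 nM final; luminescence is taken at baseline and 20 min post-agonist.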
Luciferase inh = Firefly luciferase inhibition profiling of diverse chemical library using quantitative high-throughput screening | hit rate 2.5% among 76,000 | AID 1347043, 2019 | Luciferin 4-monooxygenase (Photinus pyralis), P08659 | purified P. pyralis luciferase, luminescence, biochemical | Potency, µM (doses to about 115 µM), actives largely listed as inhibitors; further: nearly all actives have a fitted effect of over 65% in size
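Luminescence read by CCD imager after adding enzyme (10nM final) to wells holding compound, titrated in qHTS. Substrates 10uM each D-luciferin and ATP; buffer 50mM Tris acetate pH 7.5, 10mM Mg acetate, Tween-20, BSA.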
NIH3T3 tox = Cytotoxic Profiling in NIH 3T3 Cell Line of Diverse Libraries Using Quantitative High-Throughput Screening | NIH 3T3 viability, CellTiter-Glo ATP luminescence, 48-72 h | hit rate 4.3% among 94,000 | Potency, µM (titrated, usually from 96.7 µM), for the others: top-dose activity change, negative = cytotoxicity, actives largely listed as inhibitors; further: nearly all actives have a fitted effect of over 55% in size
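Cells were seeded at 400 per well, treated with pin-transferred compound, and kept 48 or 72 hr at 37 °C before CellTiter-Glo addition and luminescence imaging of cellular ATP.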
Starred values were filed as active, the others as inactive; [ ] = remark or other dose. Unless noted, the call rests on the fitted dose curve; in most records, active means well fitted curve in the direction sought with a large enough effect; inconclusive means small, poorly fitted or top-dose-only effect, or another doubt; inactive means no such curve, though single readings can be large; an effect the other way counts as inactive or inconclusive. On the % scale 0 is the no-effect control and ±100 the full control effect; potency means the concentration at half of the fitted maximal effect.

Cc1nc2cnccn2c1C(=O)NCC(C)C was read as HEK cytotox -6%[172 µM] and NIH3T3 tox -13%[138 µM].
`Cc1noc(C)c1-c1cc2cc(C(C)C)oc2c(Nc2ccn(C)n2)n1` gave HEK cytotox 63µM*, GPT2 inh -9%[88.5 µM], hNpr1 antagonist 1%[70.6 µM], Luciferase inh inactive and NIH3T3 tox inconclusive.
`O=C(c1ccc(F)cc1)N1CCN(c2nccc(Nc3ccccc3F)n2)CC1` gave HEK cytotox 40µM*, GPT2 inh -13% and NIH3T3 tox 32µM*.
For Cn1cc(-c2cccc(CCOc3cnc4c(ccn4CC(=O)O)c3)c2)cn1 the results were HEK cytotox -1%[172 µM], GPT2 inh -1%[88.5 µM], hNpr1 antagonist 3%[70.6 µM], Luciferase inh 71µM* and NIH3T3 tox inconclusive.
Screening O=C(NC1CCN(c2ccnc3ccnn23)C1)c1ccc(Cl)cc1 (stereo not drawn) returned HEK cytotox 10µM*, GPT2 inh inactive and NIH3T3 tox inconclusive.
COCc1ccc2c(c1)c(OC(C)(C)C(=O)NC1CC1)nn2Cc1ccccc1 was read as HEK cytotox inconclusive, GPT2 inh -16%[88.5 µM], hNpr1 antagonist 1%[70.6 µM], Luciferase inh inactive and NIH3T3 tox inconclusive.
Cc1cc(C)cc(-c2ccc(CN3CCCC3C(=O)NCCc3ccc(F)cc3)cc2)c1 (stereo not drawn) was read as HEK cytotox 45µM*, GPT2 inh inactive and NIH3T3 tox inconclusive.
COc1cc(OC)c(CNC(=O)c2c(C)noc2-c2cccs2)c(OC)c1 was read as HEK cytotox 79µM*, GPT2 inh -2%, hNpr1 antagonist -3%, Luciferase inh inactive and NIH3T3 tox inconclusive.
For COC(=O)Nc1nc2ccc(C(=O)c3ccccc3)cc2[nH]1 the results were GPT2 inh 2%.
`NCCCC(=O)N1CCC2(CC1)CN([S+](=O)([O-])c1ccccc1)CCO2` gave HEK cytotox 0%, GPT2 inh 3% and NIH3T3 tox inconclusive.
`O=C(C[C@@H]1CCNC[C@@H]1Cc1cc(-c2ccccc2)on1)N1CCC(Cc2ccccc2)CC1` gave HEK cytotox inconclusive, GPT2 inh 2%, hNpr1 antagonist 7%, Luciferase inh inactive and NIH3T3 tox 28µM*.
`O=C(Cn1cccc1-c1nc(-c2ccc(F)cc2)no1)N1CCN(c2ccccc2F)CC1` gave HEK cytotox inconclusive, GPT2 inh inactive, hNpr1 antagonist -14%, Luciferase inh inactive and NIH3T3 tox -12%.
Cc1cnc(-c2ccccc2)n1CCNC(=O)C1CCCCC1 was read as HEK cytotox -23%, GPT2 inh inactive and NIH3T3 tox -21%.
Screening CNC(=O)c1cc(C2CC2)nc2c1c(C1CCN(C(=O)c3cccc(OC)c3)C1)nn2C (stereo not drawn) returned HEK cytotox 79µM* and NIH3T3 tox inconclusive.
Screening COc1ccc(NC(=O)Cn2cccc2-c2nc(-c3ccccc3)no2)cc1OC returned HEK cytotox 32µM*, GPT2 inh 1%, hNpr1 antagonist 5%, Luciferase inh inactive and NIH3T3 tox 32µM*.
Cc1cc(F)ccc1OC1CN(C(=O)c2ccccc2)C1 was read as HEK cytotox inconclusive, GPT2 inh -2%[88.5 µM], hNpr1 antagonist -13%[70.6 µM], Luciferase inh 18µM* and NIH3T3 tox inconclusive.
For O=C(c1c(F)cccc1F)N1CCC(n2cc(-c3nc(-c4ccccc4)no3)nn2)CC1 the results were HEK cytotox inconclusive, GPT2 inh -34%, hNpr1 antagonist 1.1µM*, Luciferase inh inactive and NIH3T3 tox inconclusive.
For O=C(C1CCCC1)N1CC2(CCCN(Cc3ccc(Cl)cc3)C2)Cc2ccccc21 (stereo not drawn) the results were HEK cytotox 40µM*, GPT2 inh -12% and NIH3T3 tox inconclusive.
CNC(=O)c1cccc(-c2ccccc2COc2ccc(CCOC)cc2)n1 was read as HEK cytotox inconclusive, GPT2 inh inconclusive, hNpr1 antagonist -23%, Luciferase inh 10µM* and NIH3T3 tox -13%.
`Cc1nc(-c2ccc(Cl)cc2)n(Cc2ccccc2)c(=O)c1CCO` gave HEK cytotox 45µM*, GPT2 inh inactive, hNpr1 antagonist -2%, Luciferase inh inactive and NIH3T3 tox inconclusive.
`CC1=C[C@@H](CN2CCN(c3ccc(F)cc3)CC2)[C@H](C(C)C)C[C@H]1Cc1nnc(-c2cncn2C)o1` gave HEK cytotox 22µM*, GPT2 inh inactive, hNpr1 antagonist -2%, Luciferase inh inactive and NIH3T3 tox inconclusive.
`CCCCc1ccc(-n2cc(CN3CCN(C(C)=O)CC(O)C3)cn2)cc1` (stereo not drawn) gave HEK cytotox inconclusive, GPT2 inh -6%, hNpr1 antagonist -3%, Luciferase inh 40µM* and NIH3T3 tox inconclusive.
Screening COc1cccc([S+](=O)([O-])N2CCCC3(C2)C(=NC2CCCC2)NC(=O)N3c2cc(F)cc(F)c2)c1 (stereo not drawn) returned HEK cytotox inconclusive, GPT2 inh inactive, hNpr1 antagonist 10%, Luciferase inh inactive and NIH3T3 tox inconclusive.
`COc1ncccc1-c1cnc2[nH]cc(CC(=O)N3CCOCC3)c2c1` gave HEK cytotox inconclusive, GPT2 inh inactive, hNpr1 antagonist inconclusive, Luciferase inh inactive and NIH3T3 tox inconclusive.
For O=C(Nc1cccnc1)c1nc2c(o1)CCN(Cc1ccc(F)c(F)c1)CC2 the results were HEK cytotox inconclusive, GPT2 inh 1%[88.5 µM], hNpr1 antagonist 28µM*, Luciferase inh 71µM* and NIH3T3 tox inconclusive.
NCCCC(=O)N1Cc2ccccc2CC2(CCCN(CC3CCOCC3)C2)C1 (stereo not drawn) was read as HEK cytotox -22%, GPT2 inh -19% and NIH3T3 tox inconclusive.
